The source made the active and inactive calls.

The nature of assay [1]: compounds binding Alexa647 anti-His antibody – biochemical, small-molecule microarray, 635 nm fluorescence, artefact control for SMM control protein annotation, primary screen (AID 1128).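 Note: score merges feature fluorescence with signal-to-noise for each printed compound spot.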 As to conditions: higher = more signal.
The test system of assay [2] is Human papillomavirus type 1a E7 protein (residues 1-88). The experiment in a line: HPV1a E7 small-molecule binders, primary screen, biochemical, small-molecule microarray, residues 1-88, 635 nm (AID 1129). As to conditions: small-molecule microarray binding, fluorescence 635 nm; higher = more signal.
Assay [3] addresses Focal adhesion kinase 1 (Homo sapiens) (UniProt Q05397). The experiment in a line: PTK2 protein binding on printed compound slides – biochemical, small-molecule microarray, 635/667 nm fluorescence, BSA, DTT, primary screen (AID 1130).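 Note: composite of spot emission at 667 nm and signal to noise over triplicate slides.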 To be noted: 635 nm fluorescence, higher = more signal.
Assay [4] relates to Fibrinogen (Alexa647-labelled). Put plainly: Alexa647-fibrinogen binding to printed small molecules – biochemical, small-molecule microarray, 635/667 nm fluorescence, artefact control for SMM control-protein annotation, profiling panel (AID 1131).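 Note: z-score merges 667 nm fluorescence with per-spot signal-to-noise over triplicate slides.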 To be noted: fibrinogen-A647 binding fluorescence, higher = more signal.
Assay [5] deals with Follistatin (Homo sapiens) (UniProt P19883). Put plainly: FST protein binding to printed compounds – biochemical, small-molecule microarray, 635/667 nm fluorescence, primary screen (AID 1132). As to conditions: 635 nm fluorescence, higher = more signal.
Follistatin (Homo sapiens), sequence (P19883 whole entry, looked up): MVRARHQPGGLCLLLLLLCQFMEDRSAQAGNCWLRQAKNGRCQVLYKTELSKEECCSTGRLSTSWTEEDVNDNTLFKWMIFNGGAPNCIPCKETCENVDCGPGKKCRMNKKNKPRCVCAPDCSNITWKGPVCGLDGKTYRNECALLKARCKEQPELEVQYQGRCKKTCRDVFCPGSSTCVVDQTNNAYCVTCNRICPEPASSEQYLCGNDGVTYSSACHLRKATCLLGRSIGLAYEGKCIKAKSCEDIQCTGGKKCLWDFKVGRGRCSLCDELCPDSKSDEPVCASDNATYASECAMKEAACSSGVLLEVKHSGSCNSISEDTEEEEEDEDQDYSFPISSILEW
Assay [6] has as its target Fibroblast growth factor 2 (Homo sapiens) (UniProt P09038). Put plainly: basic fibroblast growth factor binding to printed compounds – biochemical, small-molecule microarray, 635/667 nm fluorescence, primary screen (AID 1133). To be noted: FGF2, fluorescence 635/667, higher = more signal.
Assay [7] is described as follows: JC-1 mitochondrial potential readout, lung cancer cells – cell-based, A549, JC-1 fluorescence, basal, 24 h, 100 nL, profiling panel (AID 1138).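 Note: A549 lung adenocarcinoma cells under basal conditions with no added stimulus; test concentration not given here.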 As to conditions: higher = more signal.
In another assay the test system is Lefty1. The experiment in a line: Lefty1 protein binding to printed compounds – biochemical, small-molecule microarray, 635/667 nm fluorescence, primary screen (AID 1139). To be noted: fluorescence 635/667, higher = more signal.
The subject of assay [8] is wheat germ agglutinin (Triticum aestivum), Alexa647-labelled. Put plainly: Alexa647-WGA lectin binding to printed small molecules – biochemical, small-molecule microarray, 635/667 nm fluorescence, artefact control for SMM control-protein annotation, profiling panel (AID 1140).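 Note: score merges 667 nm feature emission with signal to noise over triplicate slides.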 As to conditions: WGA-A647 binding, 635 nm fluorescence, higher = more signal.
Assay [9] has as its target Luciferin 4-monooxygenase (Photinus pyralis) (UniProt P08659). The experiment in a line: inhibition of purified Photinus pyralis luciferase – biochemical, luminescence, purified enzyme, 2006 set, primary screen (AID 1141).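 Note: cell-free assay with purified firefly luciferase at 100 ng per well in PBS; test concentration not given here.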 As to conditions: purified firefly luciferase, SteadyGlo luminescence, 30 min; higher = more signal, called active from +8 up or from −8 down.

Luciferin 4-monooxygenase (Photinus pyralis), sequence (P08659 whole entry, looked up): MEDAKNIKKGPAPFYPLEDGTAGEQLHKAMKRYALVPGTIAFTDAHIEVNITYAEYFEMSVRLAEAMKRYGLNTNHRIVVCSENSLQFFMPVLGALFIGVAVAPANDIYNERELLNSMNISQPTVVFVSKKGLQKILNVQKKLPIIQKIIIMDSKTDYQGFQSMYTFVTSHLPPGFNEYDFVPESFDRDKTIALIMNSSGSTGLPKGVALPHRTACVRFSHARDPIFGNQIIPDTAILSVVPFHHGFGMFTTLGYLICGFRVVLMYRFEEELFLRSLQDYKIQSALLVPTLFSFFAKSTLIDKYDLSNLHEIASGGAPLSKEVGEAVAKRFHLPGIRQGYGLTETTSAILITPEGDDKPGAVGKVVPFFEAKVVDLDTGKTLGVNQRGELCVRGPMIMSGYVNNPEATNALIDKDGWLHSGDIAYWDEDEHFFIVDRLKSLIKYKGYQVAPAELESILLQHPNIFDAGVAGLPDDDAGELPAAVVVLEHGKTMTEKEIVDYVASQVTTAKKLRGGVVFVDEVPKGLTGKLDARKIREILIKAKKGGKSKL
Fibroblast growth factor 2 (Homo sapiens), sequence (P09038 whole entry, looked up): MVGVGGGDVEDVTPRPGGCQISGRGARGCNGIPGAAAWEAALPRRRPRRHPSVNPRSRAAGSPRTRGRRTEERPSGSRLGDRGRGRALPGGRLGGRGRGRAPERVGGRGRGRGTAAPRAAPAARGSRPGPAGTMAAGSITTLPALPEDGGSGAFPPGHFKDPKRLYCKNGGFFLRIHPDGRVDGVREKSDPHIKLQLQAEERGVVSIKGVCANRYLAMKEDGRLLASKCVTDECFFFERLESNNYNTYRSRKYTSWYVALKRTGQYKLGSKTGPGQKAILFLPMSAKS
Focal adhesion kinase 1 (Homo sapiens), sequence (Q05397 whole entry, looked up): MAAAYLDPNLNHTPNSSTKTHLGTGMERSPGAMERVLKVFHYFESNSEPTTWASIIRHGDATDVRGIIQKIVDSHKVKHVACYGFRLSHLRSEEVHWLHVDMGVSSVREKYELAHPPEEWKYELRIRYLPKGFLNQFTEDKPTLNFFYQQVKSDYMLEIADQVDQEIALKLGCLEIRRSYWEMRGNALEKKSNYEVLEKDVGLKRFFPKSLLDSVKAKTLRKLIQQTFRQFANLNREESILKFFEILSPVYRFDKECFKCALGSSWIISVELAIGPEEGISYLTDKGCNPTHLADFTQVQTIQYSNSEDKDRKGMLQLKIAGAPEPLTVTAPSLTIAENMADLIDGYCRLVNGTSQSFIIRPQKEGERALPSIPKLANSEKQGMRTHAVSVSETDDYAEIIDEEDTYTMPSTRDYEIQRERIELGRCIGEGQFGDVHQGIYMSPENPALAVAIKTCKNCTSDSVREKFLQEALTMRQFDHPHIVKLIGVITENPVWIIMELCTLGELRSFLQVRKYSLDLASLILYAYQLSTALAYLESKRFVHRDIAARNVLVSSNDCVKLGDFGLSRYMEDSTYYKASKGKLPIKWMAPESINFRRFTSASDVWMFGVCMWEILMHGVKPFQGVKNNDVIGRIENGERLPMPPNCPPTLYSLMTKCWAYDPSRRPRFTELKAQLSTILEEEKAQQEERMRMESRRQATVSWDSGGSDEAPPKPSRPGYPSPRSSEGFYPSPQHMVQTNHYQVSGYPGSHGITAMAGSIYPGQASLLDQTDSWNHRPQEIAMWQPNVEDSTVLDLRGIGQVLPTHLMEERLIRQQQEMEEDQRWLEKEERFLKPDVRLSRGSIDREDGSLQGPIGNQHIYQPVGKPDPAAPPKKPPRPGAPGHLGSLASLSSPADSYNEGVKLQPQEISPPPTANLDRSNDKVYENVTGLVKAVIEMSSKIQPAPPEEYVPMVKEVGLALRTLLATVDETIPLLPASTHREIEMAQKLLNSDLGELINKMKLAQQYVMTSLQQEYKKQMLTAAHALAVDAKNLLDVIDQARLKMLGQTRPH

As to `CCCCCCC#C[Si](O[C@H](c1ccccc1)c1cn(Cc2cccc(Cl)c2)nn1)(C(C)C)C(C)C`, the composite z-score was determined as 1.16 in assay [1]; 0.696 in [2]; 0.035 in [3]; 0.201 in assay [4]; 0.363 in assay [5]; 0.142 in [6]. The values for the composite z-score (in the assay with Lefty1; in [8]) were 0.234 and 0.403, respectively. Moreover, the z-score in assay [7] was 1.4; in assay [9], 0.163 (inactive).

With `NC(=O)NCC#Cc1ccc2c(c1)[C@]1(C(=O)N2)[C@H](c2ccc(O)cc2)N2[C@H](c3ccccc3)[C@H](c3ccccc3)OC(=O)[C@H]2[C@@H]1C(N)=O`, the composite z-score in [1] is 0.184; in assay [2] it was -1.21; in assay [3] it was -0.549; in assay [4], -0.934; in [5] it was -0.0645; in [6], -0.219. The composite z-score in the assay on Lefty1 is -0.295; in assay [8], -0.784. Moreover, the results for the z-score in [7] and in assay [9] were -0.65 and -0.22 (inactive), respectively.

In the case of `COc1ccc([Si](C)(C)[C@@H]2[C@@H](CCO)O[C@]3(C(=O)N(Cc4cccc(N5C(=O)COc6ccccc65)c4)c4ccccc43)[C@H]2C)cc1`, the composite z-score in assay [1] is 0.279; in [2], 0.733; in assay [3], 0.0257; in assay [4], 0.415; in [5], -0.0428; in assay [6], 0.327. The composite z-score came to 0.0695 in the assay with Lefty1 and 0.764 in assay [8]. Besides, the values for the z-score in assay [7] and in [9] were -1.04 and -0.123 (inactive), respectively.

Turning to `COC(=O)[C@@]1(Cc2ccccc2N=[N+]=[N-])N=C(c2ccc(OCCCO)cc2)O[C@H]1c1ccccc1`, the composite z-score came out at 2.23 in [1]; 1.13 in assay [2]; 0.771 in assay [3]; 0.422 in assay [4]; 0.465 in assay [5]; 0.19 in [6]. In addition, the composite z-score worked out at 0.138 with Lefty1 and 0.0657 in assay [8]. Moreover, the z-score in assay [7] was -1.26; in assay [9], -2.7 (inactive).

As to `Cc1ccc(N2C(=O)c3ccccc3[C@](C)(C(=O)NC(C)C)[C@@H]2c2ccc(CO)cc2)nc1`, the composite z-score is -2.03 in assay [1]; -1.29 in [2]; -1.72 in assay [3]; -2.28 in assay [4]; -0.739 in assay [5]; -0.276 in assay [6]. Besides, the composite z-score is -2.28 with Lefty1 and 0.654 in assay [8]. Moreover, the z-score was 0.0388 in assay [7] and -1.01 (inactive) in [9].

On to `COc1ccc(C#Cc2ccc3c(c2)[C@]2(C(=O)N3)[C@H](C(=O)O)[C@H]3C(=O)O[C@H](c4ccccc4)[C@H](c4ccccc4)N3[C@@H]2c2ccc(OCCO)cc2)cc1`, for which the composite z-score in [1] came to 2.61; in assay [2], 1.19; in assay [3], 0.681; in assay [4] it was 0.836; in assay [5] it was 0.714; in assay [6] it was 0.56. The composite z-score in the assay on Lefty1 stood at 0.128; in assay [8], 1.18. For the same molecule, the z-score in assay [7] is -2.47; in [9] it was -5.18 (inactive).

Consider `C[N+](C)(C)CCCC[C@@H]1NC(=O)[C@@H]2C[C@H](C(=O)O)[C@H](c3cccc(OCCO)c3)N2C1=O`, for which the composite z-score in assay [1] is 0.0065; in [2], -0.586; in [3], -0.466; in assay [4], -1.46; in assay [5], 1.45; in [6], 1.5. Moreover, the composite z-score with Lefty1 was 0.135; in assay [8], 0.218. Besides, the z-score is 1.08 in [7] and -1.99 (inactive) in [9].

Take `CCCCCCCCCCC(O)C1C=CC2C(=O)NC(=O)C2N1Nc1ccccn1` (stereo not given): the composite z-score in [1] is 0.121; in [2] it was 0.749; in [3], 0.675; in assay [4], 0.666; in assay [5], -0.008; in assay [6], -1.4. Also, the composite z-score in the assay on Lefty1 was -0.458; in assay [8], 0.331. The z-score in assay [7] is 0.706; in [9] it was -0.765 (inactive).

Take `CN(C)CCCNC(=O)[C@@]1(Cc2ccccc2I)c2ccccc2C(=O)N(Cc2ccccc2Cl)[C@H]1c1ccc(CO)cc1`: the composite z-score in assay [1] is -0.528; in [2], 1.08; in assay [3], 0.224; in assay [4] it was 0.788; in assay [5], -0.292; in assay [6], -0.717. Further, the composite z-score is -0.615 in the assay on Lefty1 and 0.73 in assay [8]. In addition, the z-score in [7] was -1.18; in assay [9], 0.122 (inactive).

On to `CC(C)CNC(=O)[C@@]1(C)c2ccccc2C(=O)N(Cc2ccccc2)[C@H]1c1ccc(CO)cc1`, for which the composite z-score in [1] is -0.97; in assay [2], -0.955; in assay [3], -0.846; in assay [4], -1.84; in assay [5], -0.976; in assay [6], -1.27. Also, the composite z-score was -2.25 in the assay with Lefty1 and -1.4 in assay [8]. Moreover, the z-score in assay [7] is -0.504; in assay [9], 0.182 (inactive).

Regarding `[N-]=[N+]=NCc1ccccc1C[C@]1(C(=O)NCCN2CCOCC2)COC(c2ccc(OCCCO)cc2)=N1`, the composite z-score was 0.293 in assay [1]; 1.24 in assay [2]; 0.815 in assay [3]; 1.02 in [4]; 0.953 in [5]; 0.152 in assay [6]. In addition, the composite z-score in the assay with Lefty1 was determined as 0.346; in assay [8] it was 0.783. Besides, the z-score in assay [7] is 1.88; in assay [9], -0.851 (inactive).

Consider `C=CCNC(=O)[C@H]1[C@@H]2C(=O)O[C@@H](c3ccccc3)[C@@H](c3ccccc3)N2[C@@H](c2ccc(O)cc2)[C@]12C(=O)N(C(=O)OCCOC)c1ccc(C#CC3(O)CCCCCC3)cc12`, for which the composite z-score in assay [1] turned out to be 1.23; in [2] it was 1.18; in assay [3], 0.737; in assay [4] it was 0.485; in assay [5], 0.759; in assay [6], 0.678. The results for the composite z-score (in the assay on Lefty1; in assay [8]) were 0.218 and 0.764, respectively. In addition, the z-score was 1.14 in assay [7] and -0.991 (inactive) in [9].

Consider `CN(C)CCCN1C(=O)[C@@]2(Cc3ccccc31)c1ccccc1C(=O)N(Cc1ccccc1)[C@H]2c1ccc(CO)cc1`, for which the composite z-score in [1] is -0.201; in assay [2] it was -0.153; in assay [3], -0.0553; in [4], 0.385; in [5], 0.375; in assay [6] it was 0.144. Moreover, the composite z-score with Lefty1 stood at 0.122; in assay [8], 0.111. For the same molecule, the z-score in [7] is -0.548; in assay [9], 1.09 (inactive).

With `Cc1ccc(S[C@]2(C(=O)NCC(C)C)CC(=O)N(C3CCCCC3)[C@@H]2c2ccc(CO)cc2I)cc1`, the composite z-score in [1] was 0.464; in assay [2] it was 1.17; in assay [3] it was 0.558; in [4], 0.166; in assay [5], 0.0905; in assay [6] it was -0.284. Moreover, the composite z-score in the assay with Lefty1 is 0.0839; in [8], 0.752. The z-score was 1.28 in [7] and 1.22 (inactive) in assay [9].

The values are drawn from PubChem BioAssay.
